These results are taken from PubChem BioAssay AID430 (Sanford-Burnham Center for Chemical Genomics, 2006).

About 1,100 (1.7%) of roughly 63,000 compounds were called active. No stated cut-off is given here; in the data, active means cytotoxicity above about 50%; inactive means the rest. For the sample, actives were picked, then their nearest neighbours and some compounds at random. Entries with a potency or affinity are not part of this list.

The assay is described as follows: HPDE-C7 pancreatic duct cell viability loss – fluorescence, HTS (AID 430).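 Further: cells exposed to compound for 48 hours before viability readout; 0% = vehicle and 100% = reference cytotoxic drug.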 The settings on record: HPDE-C7 pancreatic duct cells viability, at 10 µM, active compounds read high.
Consider `COc1ccc(N2CCN(C(=O)c3cc4c(-c5cccc(OC)c5)nn(C)c4s3)CC2)cc1`, for which the cytotoxicity is -2.7% (inactive). Next, `CCOC(=O)N1CCN(S(=O)(=O)c2ccc(C(=O)Nc3nc4ccc(F)cc4s3)cc2)CC1`: -8% (inactive). With `COc1ccc(CCN2C(=O)c3[nH]nc(-c4ccccc4O)c3C2c2cccc(O)c2)cc1OC` (centres undefined), the cytotoxicity was 66% (active). Next, `O=C(CCS(=O)(=O)c1ccc(Br)cc1)N1CCN(c2ccccc2)CC1`: -1.2% (inactive); `O=C(O)C1CCC(CNCc2cccnc2)CC1` (centres undefined): -8.3% (inactive). `Cc1cc(C)c2ccc(C)[n+]([O-])c2c1O`: the cytotoxicity was -4.9% (inactive). In the case of `OC1(c2cccc(C(F)(F)F)c2)CCN(c2ncnc3c2[nH]c2ccccc23)CC1` it was 123% (active).

For the compound `O=C(CSc1ncnc2sc3c(c12)CCCCC3)NCc1ccco1`, the cytotoxicity was -22.5% (inactive). Next, `S=C1SCN(Cc2ccccn2)CN1Cc1ccco1`: 64.7% (active). `CCSc1nsc(SCC)c1C(N)=O`: the cytotoxicity was -6.7% (inactive).

`C/C=C/COC(=O)c1[nH]c2c(c1C)C(=O)CC(c1ccco1)C2` (centres undefined): the cytotoxicity is 63.7% (active). For the compound `Cc1nc2ccc(N3C(=O)CCC3=O)cc2[nH]1`, the cytotoxicity is -18.8% (inactive). Next, `Fc1ccc(Br)cc1C1C=C(c2cccnc2)Nc2ncnn21` (centres undefined): 16.3% (inactive); `CCc1ccc2c(CN3CCc4ccccc43)cc(=O)oc2c1`: -5.4% (inactive); `CCCCc1ccc(-c2ccc(C)cc2O)nc1`: -28.6% (inactive). In the case of `Fc1ccc(-c2cc3nc(-c4ccccc4)cc(N4CCOCC4)n3n2)cc1` it was -7% (inactive). For `N#Cc1nc(Cc2ccccc2)oc1NCc1cccnc1`, the cytotoxicity was -12.4% (inactive). `COc1ccc(-c2oc3ncn(CCN4CCOCC4)c(=N)c3c2-c2ccc(OC)cc2)cc1`: the cytotoxicity is 16% (inactive). Next, `O=C1CC(c2cccnc2)c2cc3c(cc2N1)OCCO3` (centres undefined): 5.1% (inactive). Next, `Cc1cc(Cl)ccc1N=Cc1c(O)n(C)c(=O)n(C)c1=O`: -4.4% (inactive); `O=S(=O)(c1ccc(Cl)cc1)N1CCSC1c1ccco1` (centres undefined): 8.1% (inactive); `Cc1sc2ncnc(Sc3nnnn3-c3ccccc3)c2c1C`: 71% (active). In the case of `COc1c(Cl)cc(Cl)cc1/C=N/n1cnnc1`, the cytotoxicity is -1.3% (inactive). In the case of `COc1cccc(C2=CC(c3ccccc3)n3nnnc3N2)c1` (centres undefined) it was 53.7% (active). Next, `O=C(c1cc(Cl)ccc1Cl)N1CCN(c2ccccn2)CC1`: 5.9% (inactive); `CCc1c(C)nc(Nc2nc(C)c3cc(OC)ccc3n2)[nH]c1=O`: 56.1% (active); `COc1ccc(CN2C(=O)CCC2(C)C(=O)NC2CCCCC2)c(OC)c1` (centres undefined): -3.1% (inactive).

With `COc1ccc(OC)c(Nc2nc(-c3cccs3)cs2)c1`, the cytotoxicity was 44% (inactive). In the case of `COc1ccc(-n2nnnc2-c2cccnc2)cc1` it was -6.7% (inactive); in that of `CCOc1ccc(N2CC(C(=O)Nc3ccccc3OC)CC2=O)cc1` (centres undefined), -2.5% (inactive).

For `COc1ccc(OC)c2sc(NC(=O)CCS(=O)(=O)c3ccccc3)nc12`, the cytotoxicity was -0.4% (inactive).

With `COc1ccc(C2c3c(oc4c(C)cc(C)cc4c3=O)C(=O)N2Cc2cccnc2)cc1OC` (centres undefined), the cytotoxicity is 43.3% (inactive). In the case of `Cc1ccc2c(c1)CC1(CN2C)C(=O)OC2(CCCCC2)OC1=O` it was -5.7% (inactive); in that of `CCC(c1nnnn1C(C)(C)C)N(CCOC)Cc1cc2cccc(C)c2n2nnnc12` (centres undefined), 5.7% (inactive).

For the compound `CCN1CCN(C(=O)c2ccc3c(c2)N(Cc2ccc(F)cc2)C(=O)c2ccccc2S3=O)CC1` (centres undefined), the cytotoxicity is -1.9% (inactive). Next, `CCOC(=O)C(C)Sc1nc(-c2cccs2)ccc1C#N` (centres undefined): 59.2% (active). In the case of `CC(C(=O)Nc1sccc1C(N)=O)N1C(=O)C2CC=CCC2C1=O` (centres undefined) it was -1.9% (inactive); in that of `CCCCS(=O)(=O)C(=C1Nc2ccccc2N1)S(=O)(=O)CCCC`, -0.6% (inactive). Regarding `CC(=O)C(C(C)=O)c1c(Cl)c(O)c(O)c2c(C(=O)c3ccccc3)coc12`, the cytotoxicity is 82.2% (active). Next, `COC(=O)c1ccc(OCC(O)Cn2nnc3ccccc32)cc1` (centres undefined): 3.4% (inactive).

For `CCCn1c(C)nc2c(c1=O)c1nc3ccccc3nc1n2CCC1=CCCCC1`, the cytotoxicity is -0.4% (inactive).

In the case of `COc1ccc(-c2nnc3ccc(SCC(=O)N4CCN(c5ccccc5)CC4)nn23)cc1`, the cytotoxicity is -6.6% (inactive). Next, `CCN(CC)C(C(=O)Nc1ccc2c(c1)OCO2)c1ccccc1` (centres undefined): 5% (inactive).

For `CCOC(=O)c1[nH]c(C)c(C(=O)Nc2cc(OC)ccc2OC)c1C`, the cytotoxicity was 43.5% (inactive). Turning to `CCN(CC)CCOc1nc(C)nc2c1oc1ccccc12`, the cytotoxicity is -0.5% (inactive).

As to `COc1ccc(-c2cc(-c3cc(F)ccc3O)[nH]n2)cc1OC`, the cytotoxicity is 8.9% (inactive). Next, `Cc1ccc(-n2cc(-c3ccccc3)[nH]c2=O)cc1F`: -20.5% (inactive); `C=C(C)COc1ccc(-c2[nH]ncc2-c2ccc(OC)c(OC)c2)c(O)c1`: 13.3% (inactive). Next, `COc1cc(NC(=O)c2c(F)c(F)c(F)c(F)c2F)c(OC)cc1Cl`: 55.4% (active). Regarding `Cc1ncoc1C(=O)Nc1ccc(Oc2ccccc2)cc1`, the cytotoxicity is -20.9% (inactive). In the case of `CCN(CC)CCCN1C(=O)C(=O)/C(=C(/O)c2ccc(OC)c(Cl)c2)C1c1ccco1` (centres undefined) it was 4.6% (inactive). Next, `COc1ccccc1NC(=O)CN1CCN(Cc2ccccc2)CC1`: 3% (inactive); `CCOc1ccc(N(CC(=O)Nc2ccc(C)cc2)S(=O)(=O)c2c(C)noc2C)cc1`: 1.8% (inactive). In the case of `COc1ccccc1-n1c(SCC(=O)N2CCCCC2)nc2cccnc21` it was -11.8% (inactive). For the compound `CCCC(C)NC(=O)c1ccc(F)cc1` (centres undefined), the cytotoxicity was -1.2% (inactive).

Regarding `CCNc1nc(N2CCCCC2)nc(-n2nnc(C(=O)OCC)c2C)n1`, the cytotoxicity is -22.1% (inactive). Next, `CCN1CCN(c2ncnc3c2cnn3-c2ccc(C)cc2C)CC1`: -8.1% (inactive); `Oc1c(C(c2cccs2)N2CCN(c3ccccc3)CC2)sc2ncnn12` (centres undefined): -10% (inactive). In the case of `Cc1csc(NC(=O)C(Cc2ccccc2)n2cccc2)n1` (centres undefined) it was 14.2% (inactive); in that of `CC1CCCN(S(=O)(=O)c2cc(Cl)ccc2Cl)C1` (centres undefined), -32.2% (inactive). In the case of `COc1ccccc1-c1cc(C(F)(F)F)nc(N2CCCC2)n1` it was -25.6% (inactive); in that of `COc1ccc2[nH]c3c(N4CCN(Cc5ccc6c(c5)OCO6)CC4)ncnc3c2c1`, 50.6% (active). As to `C=CCOC(=O)C1=C(C)NC(SCC(=O)Nc2ccc(C)c(Cl)c2)=C(C#N)C1c1ccco1` (centres undefined), the cytotoxicity was 0.2% (inactive). In the case of `CCOCC(=O)Nc1ccc(S(=O)(=O)NCCc2ccccc2)cc1` it was 4.2% (inactive). Next, `COc1ccc(-c2nsc3c(N4CCN(S(=O)(=O)c5ccccc5)CC4)ncnc23)cc1`: 55.2% (active); `Cc1ccc(-c2nnc(N3CCN(S(C)(=O)=O)CC3)c3ccccc23)cc1`: -1.3% (inactive). In the case of `CCN(CCO)C(=O)C12CCC(C)(C(=O)C1)C2(C)C` (centres undefined) it was 5.2% (inactive); in that of `CC(=O)c1ccc(NC(=O)C2CCC(C)NC2=O)cc1` (centres undefined), -4.9% (inactive).

For `CC(=O)c1cccc(NC(=O)C=C(C)C)c1`, the cytotoxicity was 5.6% (inactive). In the case of `CN(CC(=O)NCc1cccs1)S(=O)(=O)c1cccc2cccnc12` it was -9.8% (inactive); in that of `CCN(C(=O)c1ccc(C(C)(C)C)cc1)c1nnc(Cn2nnc3ccccc32)s1`, 81.9% (active); in that of `COCC(=O)Nc1nc2n(n1)C(c1ccc(OC)cc1)CC(c1ccc(OC)cc1)N2` (centres undefined), 2.7% (inactive).

As for `CCC(=O)N1c2ccccc2NC2=C(C(=O)CC(c3ccco3)C2)C1c1ccco1` (centres undefined), the cytotoxicity is -3.7% (inactive). In the case of `O=C(NCc1cccnc1)C1CC(c2ccc(F)cc2)=NO1` (centres undefined) it was -10.8% (inactive); in that of `Cc1ccc(S(=O)(=O)c2c(N)n(/N=C/c3ccco3)c3nc4ccccc4nc23)cc1`, 38.7% (inactive); in that of `CCCCN1Cc2cc(C(=O)c3cc(F)ccc3O)cnc2NC1=O`, 6.2% (inactive). Consider `COc1ccc(S(=O)(=O)N2CCN(S(=O)(=O)c3ccc4c(c3)OCCO4)CC2)cc1C`, for which the cytotoxicity was -3.8% (inactive).

As for `COc1ccccc1N1CC(C(=O)OCC(=O)c2ccc(F)cc2)CC1=O` (centres undefined), the cytotoxicity is -16.4% (inactive). In the case of `Cc1ccc2nc(NC3=NCN(Cc4ccc5c(c4)OCO5)CN3)nc(C)c2c1` it was 8.3% (inactive); in that of `CCC1CCCCN1C(=O)CSc1nnc(-c2ccc(Cl)cc2)o1` (centres undefined), 1.2% (inactive). Next, `COc1ccc(-n2nnc3c(SCC(=O)NCC4CCCO4)ncnc32)cc1` (centres undefined): -2.3% (inactive); `COc1ccccc1S(=O)Cc1ccc(C(=O)NC2CCCC2)o1` (centres undefined): -13.2% (inactive).

For the compound `Clc1ccc(-n2nnnc2-c2ccccc2)cc1`, the cytotoxicity was -17.1% (inactive).

`CC1CCCN(c2ncnc3c2cnn3-c2ccccc2)C1` (centres undefined): the cytotoxicity is -9.4% (inactive). As for `COC(=O)c1ccc(OCC(=O)Nc2nn(-c3ccccc3)nc2C(N)=O)cc1`, the cytotoxicity was 51.8% (active). In the case of `Cc1nc2ccccc2c(=O)n1/N=C/c1c(O)ccc2oc3c(c12)CCCC3` it was 63% (active); in that of `COc1cc(Br)cc(CN2CCN(C=O)CC2)c1O`, -1.6% (inactive).

Take `CCCS(=O)(=O)N1CCC(C(=O)N2CCC(Cc3ccccc3)CC2)CC1`: the cytotoxicity was 79.7% (active). Regarding `COc1cc2nc(SCC(=O)NCc3ccco3)n(Cc3ccc(Cl)cc3)c(=O)c2cc1OC`, the cytotoxicity is 50.9% (active). Next, `COc1ccc(-n2nnnc2SCC(=O)c2ccc(O)c(O)c2)cc1`: 17.9% (inactive); `Cc1c(C(=O)NCCc2ccccc2)oc2ccc(S(=O)(=O)N3CCOCC3)cc12`: -7.6% (inactive); `c1ccc(C2=Nn3c(nnc3-c3cc(-c4ccccc4)n[nH]3)SC2)cc1`: 5.2% (inactive). In the case of `CCOc1ccccc1C1CC(=O)NC2=C1C(=O)CCC2` (centres undefined) it was 30.3% (inactive); in that of `Cc1c(Br)c(C(F)(F)F)nn1CC(=O)NCC1CCCO1` (centres undefined), -17.2% (inactive).
